Results reported in PMC5540273 (PLoS ONE, 2017).

Legend:
Settings in all cases: concentration: 1 μM,replicates: in singlicate; n = 1
PLK2 = system: PLK2
PLK3 = system: PLK3
PLK4 = system: PLK4
PRKCD = system: PRKCD
PRKCE = system: PRKCE
PRKCH = system: PRKCH
PRKCI = system: PRKCI
PRKCQ = system: PRKCQ
PRKD1 = system: PRKD1
PRKD2 = system: PRKD2
PRKD3 = system: PRKD3
PRKG1 = system: PRKG1
PRKG2 = system: PRKG2
PRKR = system: T1, PRKR
T1 construct: gene EIF2AK2

PRKX = system: PRKX
PRP4 = system: PRP4
QSK = system: QSK
RAF1 = system: RAF1
RET = system: RET
PYK2 = system: T2, PYK2
T2 construct: gene PTK2B
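Note: KINOMEscan kinase panel screen.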

| SMILES | %Inh (PLK2) [%] | %Inh (PLK3) [%] | %Inh (PLK4) [%] | %Inh (PRKCD) [%] | %Inh (PRKCE) [%] | %Inh (PRKCH) [%] | %Inh (PRKCI) [%] | %Inh (PRKCQ) [%] | %Inh (PRKD1) [%] | %Inh (PRKD2) [%] | %Inh (PRKD3) [%] | %Inh (PRKG1) [%] | %Inh (PRKG2) [%] | %Inh (PRKR) [%] | %Inh (PRKX) [%] | %Inh (PRP4) [%] | %Inh (QSK) [%] | %Inh (RAF1) [%] | %Inh (RET) [%] | %Inh (PYK2) [%] |
| --- | --- | --- | --- | --- | --- | --- | --- | --- | --- | --- | --- | --- | --- | --- | --- | --- | --- | --- | --- | --- |
| O=c1[nH]cc(-c2ccc(O)cc2)c2sc(-c3ccncc3)cc12 [GSK1033723] | 0 | 0 | 0 | 0 | 21 | 0 | 33 | 19 | 0 | 0 | 1 | 16 | 14 | 0 | 10 | 22 | 1 | 7 | 29 | – |
| CCCC(=O)Nc1n[nH]c2ncccc12 [SB-601436] | 7 | 7 | 0 | 0 | 19 | 0 | 0 | 0 | 0 | 0 | 0 | 5 | 0 | 0 | 0 | 8 | 0 | 0 | 0 | 7 |
| C[C@@H]1CNc2c(sc3ccc4nc(-c5ccncc5)ccc4c23)C(=O)N1 | 1 | 8 | 92.7 | 22 | 65 | 0 | 0 | 8 | 49 | 12 | 34 | 35 | 57 | 0 | 34 | 0 | 0 | 0 | 14 | 3 |
| Cc1ccc(CC(=O)N2CCc3cc(-c4cn(C)c5ncnc(N)c45)ccc32)cc1 [GSK2634758] | 2 | 0 | 0 | 15 | 15 | 35 | 27 | 33 | 0 | 14 | 0 | 4 | 12 | 7 | 12 | 20 | 0 | 7 | 7 | 0 |
| CNC(=O)c1ccccc1Nc1nc(Nc2cccc(CS(C)(=O)=O)c2)ncc1C.O=CO [GSK1520489] | 68 | 17 | 100 | 13 | 77 | 0 | 17 | 42 | 0 | 6 | 13 | 0 | 8 | 28 | 0 | 82 | 22 | 2 | 100 | 99.5 |
| NC(=O)c1ccc(-c2cc3ncnc(SCC(=O)O)c3s2)cc1 | 0 | 6 | 56 | 0 | 0 | 0 | 0 | 0 | 0 | 0 | 0 | 0 | 0 | 100 | 0 | 44 | 0 | 3 | 0 | – |
| COc1cccc(OC)c1C(=O)Nc1cccc(-c2nn3ccccc3c2-c2ccnc(Nc3cccc(F)c3)n2)c1 [GSK361065] | 10 | 0 | 16 | 26 | 14 | 11 | 21 | 17 | 17 | 1 | 2 | 11 | 0 | 0 | 0 | 0 | 0 | 29 | 90.1 | 8 |
| COc1ccc(Nc2nccc(N3CCC(NC(=O)c4cccc(C#N)c4)C3)n2)cc1 (centres unmarked) [GSK1379730] | 0 | 0 | 0 | 8 | 0 | 36 | 54 | 0 | 0 | 0 | 0 | 12 | 15 | 0 | 0 | 9 | 2 | 0 | 28 | 18 |
| O=C(NOCC1CC1)c1cc(Br)c(F)c(F)c1Nc1ccc(I)cc1Cl | 0 | 4 | 0 | 0 | 6 | 0 | 0 | 13 | 0 | 11 | 0 | 0 | 0 | 0 | 0 | 32 | 0 | 0 | 6 | 0 |
| Cn1ccc2ncnc(Oc3ccc(NC(=O)Nc4cnn(C(C)(C)C)c4)c(Cl)c3)c21 | 1 | 11 | 31 | 27 | 0 | 0 | 10 | 21 | 0 | 13 | 4 | 9 | 0 | 17 | 3 | 0 | 0 | 44 | 100 | 0 |
| O=C(Nc1ccccc1)c1cccc(Oc2ccc3nccn3n2)c1 | 5 | 0 | 0 | 0 | 13 | 0 | 5 | 24 | 33 | 0 | 1 | 2 | 0 | 0 | 70 | 0 | 0 | 78 | 0 | 0 |
| O=C(NCC1CC1)c1ccc(-c2cc(C(=O)NC3CC3)ccc2F)cc1 [GW810445] | 0 | 0 | 0 | 0 | 27 | 0 | 0 | 0 | 0 | 0 | 0 | 0 | 0 | 0 | 0 | 16 | 0 | 0 | 4 | 0 |
| CCn1c(-c2nonc2N)nc2cncc(Br)c21 [SB-738004] | 8 | 14 | 76 | 21 | 92.8 | 58 | 36 | 6 | 0 | 11 | 0 | 0 | 92.1 | 36 | 0 | 27 | 0 | 10 | 26 | 0 |
| CN(c1ccc2c(c1)nc(NCc1ccc(F)cc1)n2C)c1ccnc(Nc2ccc(CS(C)(=O)=O)cc2)n1.Cl [GW813244] | 3 | 21 | 73 | 11 | 100 | 0 | 18 | 0 | 0 | 24 | 7 | 9 | 0 | 0 | 0 | 0 | 0 | 96.4 | 100 | 39 |
